Screening data from PubChem BioAssay.
This is a sample that favours compounds with a hit; in the whole collection about 12% have one here.
BAZ2B block: qHTS Assay for Inhibitors of BAZ2B. Bromodomain adjacent to zinc finger domain protein 2B (Homo sapiens), Q9UIF8. AlphaScreen BAZ2B-H3K14Ac peptide displacement. Potency, µM (top dose mostly 114 µM), for the others: at the top dose activity change, negative = inhibition, usual class: inhibitors. 360,000 compounds, 4.4% hits; note: % is set by controls: 0 for no effect and ±100 for the full control effect; nearly all actives have a fitted effect of over 60% in size
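Complex of BAZ2B and biotin-H3K14Ac (50 nM apiece) forms over 30 min at RT, then faces library compounds up to 110 uM for another 30 min; AlphaScreen beads added, 20 min dark incubation, luminescence read.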
G9a inh: qHTS Assay for Inhibitors of Histone Lysine Methyltransferase G9a; Histone-lysine N-methyltransferase EHMT2 (Homo sapiens), Q96KQ7; Potency, µM (top dose mostly 102 µM), for inactives: top-dose activity, negative = inhibition, hits mostly inhibitors; 350,000 compounds, 8.8% hits; G9a H3K9 monomethylation, AlphaScreen, 2 h; note: % is set by controls: 0 for no effect and ±100 for the full control effect; nearly all actives have a fitted effect of over 75% in size
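Quantitative HTS format: methyltransferase activity on a biotin-tagged H3K9 peptide is measured by AlphaScreen, using a rabbit anti-monomethyl-H3K9 antibody with streptavidin donor and anti-IgG acceptor beads. Final levels are 20 nM enzyme, 500 nM peptide, 20 uM SAM; 2 h RT.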
HP1b binding inh: HTS for Inhibitors of HP1-beta Chromodomain Interactions with Methylated Histone Tails. Chromobox protein homolog 1 (Homo sapiens), P83916. AlphaScreen HP1-beta / biotin-H3K9me3 peptide binding. Potency, µM (titrated, usually from 114 µM), for the others: top-dose activity change, negative = inhibition, most hits filed as inhibitors. 390,000 compounds, 0.56% hits. AID 540317, 2011; note: nearly all actives have a fitted effect of over 70% in size
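Compound inhibition of the preformed complex between 50 nM HP1-beta and 50 nM biotinylated H3K9me3 peptide was read by AlphaScreen. Buffer was PBS pH 7.4 with 0.01% Tween-20. Incubations ran 30 min at room temperature, with 10 ug/mL donor/acceptor beads.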
JMJD2A Tudor: qHTS Assay for Inhibitors of JMJD2A-Tudor Domain; Lysine-specific demethylase 4A (Homo sapiens), O75164; AlphaScreen JMJD2A-Tudor / H3K4me3 peptide binding; Potency, µM (series often up to 114 µM), without a hit: top-dose activity change, negative = inhibition, actives largely listed as inhibitors; 390,000 compounds, 4.4% hits; AID 504339, 2011; note: % is set by controls: 0 for no effect and ±100 for the full control effect; nearly all actives have a fitted effect of over 50% in size
Target sequence (O75164 whole entry, looked up, the tested form may be a part): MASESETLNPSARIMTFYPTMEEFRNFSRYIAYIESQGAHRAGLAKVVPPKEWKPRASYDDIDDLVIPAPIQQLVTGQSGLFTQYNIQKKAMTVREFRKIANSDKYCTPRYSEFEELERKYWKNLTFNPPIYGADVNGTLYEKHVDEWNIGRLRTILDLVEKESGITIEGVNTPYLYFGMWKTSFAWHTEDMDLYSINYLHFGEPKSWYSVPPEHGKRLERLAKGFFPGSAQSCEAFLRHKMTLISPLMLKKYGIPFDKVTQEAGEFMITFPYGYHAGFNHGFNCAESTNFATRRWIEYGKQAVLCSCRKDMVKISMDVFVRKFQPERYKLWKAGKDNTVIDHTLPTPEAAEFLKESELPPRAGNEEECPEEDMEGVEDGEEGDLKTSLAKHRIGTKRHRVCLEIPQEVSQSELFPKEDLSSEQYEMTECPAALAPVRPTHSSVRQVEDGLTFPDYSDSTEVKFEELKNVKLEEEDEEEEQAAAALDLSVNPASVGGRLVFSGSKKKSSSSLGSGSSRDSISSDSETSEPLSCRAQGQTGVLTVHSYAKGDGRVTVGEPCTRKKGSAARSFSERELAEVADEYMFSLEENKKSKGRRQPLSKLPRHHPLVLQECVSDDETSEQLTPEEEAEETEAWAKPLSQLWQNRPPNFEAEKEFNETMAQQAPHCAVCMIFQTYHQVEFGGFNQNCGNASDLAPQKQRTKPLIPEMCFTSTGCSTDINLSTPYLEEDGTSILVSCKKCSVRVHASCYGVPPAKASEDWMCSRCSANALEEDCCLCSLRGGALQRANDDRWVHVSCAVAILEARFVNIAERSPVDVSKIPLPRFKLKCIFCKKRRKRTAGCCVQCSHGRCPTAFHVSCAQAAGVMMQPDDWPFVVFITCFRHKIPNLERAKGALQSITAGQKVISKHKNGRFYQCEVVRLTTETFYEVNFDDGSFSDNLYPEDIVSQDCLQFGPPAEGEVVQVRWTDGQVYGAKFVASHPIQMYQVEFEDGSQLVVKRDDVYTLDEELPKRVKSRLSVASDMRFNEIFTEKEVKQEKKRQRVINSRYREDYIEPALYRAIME
Sfp PPTase inh: qHTS Assay for Inhibitors of Bacillus subtilis Sfp phosphopantetheinyl transferase (PPTase); Biochemical Sfp PPTase activity, qHTS; Potency, µM, for inactives: largest response in the series, negative = inhibition, hits mostly inhibitors; 310,000 compounds, 3.5% hits;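 note: the enzyme is Sfp with the accession as filed and its product quenches rhodamine fluorescence; 0% = enzyme reaction without inhibitor and -100% = no enzyme wells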
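Sfp 15 nM + cpd, 15 min RT; start w/ rhodamine-CoA 5 uM, BHQ-2-YbbR 12.5 uM (final); 50 mM Hepes pH 7.6, 10 mM MgCl2, 0.01% NP-40, 0.01% BSA; read 525/598 nm at 0 and 30 min.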
L3MBTL1 inh: qHTS Assay for the Inhibitors of L3MBTL1 | AlphaScreen L3MBTL1–H3K9me1 peptide binding | Potency, µM (highest dose often 57.1 µM), for the others: at the top dose activity, negative = inhibition, most hits filed as inhibitors | 230,000 compounds, 0.66% hits | AID 485360, 2010; note: % is set by controls: 0 for no effect and ±100 for the full control effect; nearly all actives have a fitted effect of over 60% in size
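L3MBTL1 50 nM + b-AHA-H3(1-15)K9me1 75 nM, 30 min RT; compound added, 30 min RT; streptavidin donor/Ni-chelate acceptor beads 10 ug/mL each final, 30 min RT dark; AlphaScreen read.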
* marks the source's active call; other numbers are inactive results; [ ] = dose if it differs, or a comment. Calls come from the whole dose curve; as a rule, active = well fitted curve in the direction sought with a large enough effect; inconclusive = small, poorly fitted or top-dose-only effect, or another doubt; inactive = no such curve, though single readings can be large; an effect the other way counts as inactive or inconclusive. Potency is the fitted concentration of half-maximal effect.

Results for COc1ccc(N2CCN(C(=O)c3cc4c(-c5cccc(OC)c5)nn(C)c4s3)CC2)cc1 ?
BAZ2B block: 25µM*; G9a inh: inconclusive; HP1b binding inh: inconclusive; JMJD2A Tudor: 40µM*; Sfp PPTase inh: -9%

How did COc1ccccc1CNc1ccnc(-c2ccc3c(c2)OCO3)n1 do in these assays?
Sfp PPTase inh: 50µM*

How did CCOc1ccc(Nc2ccc(N)c(S(=O)(=O)O)c2)cc1 do in these assays?
HP1b binding inh: 50µM*; JMJD2A Tudor: 56µM*

How did COc1cc(NS(=O)(=O)c2ccc(NC(=O)c3ccc(OC)c(Br)c3)cc2)nc(OC)n1 do in these assays?
BAZ2B block: -7%; G9a inh: inconclusive; HP1b binding inh: 27%; JMJD2A Tudor: -18%

Results for Cc1ccc(CCNC(=O)c2ccc(Nc3nc4ccccc4n4nnnc34)cc2)cc1 ?
BAZ2B block: 3%; G9a inh: 11%[59 µM]; HP1b binding inh: 31%; JMJD2A Tudor: -5%

How did Clc1cccc(-c2ccc(CNCc3ccccn3)o2)c1 do in these assays?
BAZ2B block: 22µM*; G9a inh: 20µM*; HP1b binding inh: -16%; JMJD2A Tudor: 56µM*; Sfp PPTase inh: 79µM*; L3MBTL1 inh: 22µM*

How did CCOC(=O)c1c(CN2CCN(C)CC2)oc2ccc(OC)cc12 do in these assays?
BAZ2B block: 79µM*; G9a inh: inconclusive; HP1b binding inh: 19%; JMJD2A Tudor: inconclusive; Sfp PPTase inh: 10%

How did CCOC(=O)c1ccc(C(=O)NNC(=O)C2C3C=CC(C3)C2C(=O)O)cc1 (centres undefined) do in these assays?
BAZ2B block: -5%; G9a inh: -5%[0.501 µM]; HP1b binding inh: 39%; JMJD2A Tudor: -13%; Sfp PPTase inh: 50µM*

How did Cc1ccc(-c2cc3nc(C)cc(NCc4ccco4)n3n2)cc1 do in these assays?
BAZ2B block: -30%; G9a inh: inconclusive; HP1b binding inh: 24%; JMJD2A Tudor: -19%; Sfp PPTase inh: inconclusive; L3MBTL1 inh: 0%

Results for Cc1ccc(NC(=S)N/N=C2/CCCCc3ccccc32)cc1 ?
BAZ2B block: inconclusive; G9a inh: inconclusive; HP1b binding inh: -20%; JMJD2A Tudor: inconclusive; Sfp PPTase inh: 6%

Results for CC1=CC2=NC(=O)/C(=C\c3cccn3CCOc3cccc(C)c3)C(=N)N2O1 ?
BAZ2B block: -38%; G9a inh: 3%[59 µM]; HP1b binding inh: -23%; JMJD2A Tudor: inconclusive; Sfp PPTase inh: inconclusive; L3MBTL1 inh: -3%

Results for CCN(CC)c1ccc(C(=O)c2ccccc2C(=O)O)c(O)c1 ?
BAZ2B block: 24%; G9a inh: -10%[59 µM]; HP1b binding inh: 40%; JMJD2A Tudor: -7%; Sfp PPTase inh: 10%; L3MBTL1 inh: inconclusive

Results for CCOc1ccc2nc(NCCNC(=O)C(C)C)c(C)cc2c1 ?
BAZ2B block: 4%; G9a inh: -13%[59 µM]; HP1b binding inh: 54%; JMJD2A Tudor: 2%; Sfp PPTase inh: 13%; L3MBTL1 inh: -12%

Results for COc1cccc(C2c3[nH]c4ccccc4c3CCN2CCCn2cccn2)c1 (centres undefined) ?
BAZ2B block: inconclusive; G9a inh: inconclusive; HP1b binding inh: 10%; JMJD2A Tudor: -24%; Sfp PPTase inh: 12%; L3MBTL1 inh: -25%
